Data from PubChem BioAssay (Tox21).
Where “and” joins values, the source holds several entries; their conditions need not be identical. Equal entries are not always repeated. Results filed as inconclusive are left out. Calls of active or inactive are those of the source. Unless noted, the call rests on the fitted dose curve; in most records, active means well fitted curve in the direction sought with a large enough effect in the repeat runs; inconclusive means weak or mixed curves; inactive means no such curve, though single readings can be large; an effect the other way counts as inactive or inconclusive.

Assays:
[1] = qHTS assay to identify small molecule antagonists of the thyroid receptor (TR) signaling pathway (AID 743065); further: nearly all actives have a fitted effect of over 55% in size
Procedure, shortened: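 GH3.TRE-Luc rat pituitary cells carrying two TR response elements driving luciferase were plated for 4 h, given compound plus 1 nM T3 (final), and incubated 23.5 h at 37 C. ONE-Glo luminescence measured reporter inhibition; CellTiter-Fluor fluorescence tracked cytotoxicity.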

[2] = tested on: thyroid hormone receptor (rat, GH3 cells); assay: qHTS assay to identify small molecule agonists of the thyroid receptor (TR) signaling pathway (AID 743066; calls by dose curve)
[3] = target: Estrogen receptor (Homo sapiens) (UniProt P03372); assay: qHTS assay to identify small molecule antagonists of the estrogen receptor alpha (ER-alpha) signaling pathway (AID 743069; active means well fitted curve in the direction sought with a large enough effect in the signal ratio in the repeat runs, not every such curve was filed as active; the % refers to the signal ratio)
Procedure, shortened: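 Estradiol-stimulated ER-alpha-UAS-bla HEK293 cells, 18 hr compound exposure at 37C. LiveBLAzer B/G substrate, 2 hr RT, fluorescence read.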

[4] = qHTS assay to identify small molecule antagonists of the estrogen receptor alpha (ER-alpha) signaling pathway - cell viability counter screen (AID 743074; calls by dose curve;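 further: HEK293 cells carrying ER-alpha-UAS-bla reporter stimulated with 17beta-estradiol; nearly all actives have a fitted effect of over 45% in size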)
[5] = target: Estrogen receptor (Homo sapiens) (UniProt P03372); assay: qHTS assay to identify small molecule agonists of the estrogen receptor alpha (ER-alpha) signaling pathway (AID 743075; calls by dose curve;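 further: HEK293 GripTite cells with ER-alpha and UAS-driven beta-lactamase reporter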)
[6] = target: Estrogen receptor (Homo sapiens) (UniProt P03372); assay: qHTS assay to identify small molecule agonists of the estrogen receptor alpha (ER-alpha) signaling pathway using the BG1 cell line (AID 743079); details: BG1Luc4E2 cells, ERE-luciferase agonist, 22 h; further: nearly all actives have a fitted effect of over 20% in size; further: potency means the concentration at half of the fitted maximal effect
[7] = qHTS assay to identify small molecule antagonists of the estrogen receptor alpha (ER-alpha) signaling pathway using the BG1 cell line (AID 743080; calls by dose curve;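 further: BG1 cells stimulated with 17beta-estradiol alongside compound; nearly all actives have a fitted effect of over 25% in size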; further: potency means the concentration at half of the fitted maximal effect)
Procedure, shortened: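 Readout is ONE-Glo luminescence, taken 30 min at room temperature after reagent addition, preceded by a CellTiter-Fluor viability read; BG1-Luc-4E2 cells had received compound and 17beta-estradiol for 21.5 h at 37 C.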

Aromatase (Homo sapiens) = Aromatase (Homo sapiens) (UniProt P11511); assay: qHTS assay to identify aromatase inhibitors (AID 743083); further: nearly all actives have a fitted effect of over 55% in size; further: potency means the concentration at half of the fitted maximal effect
[8] = qHTS assay to identify aromatase inhibitors - cell viability counter screen (AID 743084);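 further: cells stimulated with testosterone during compound exposure; nearly all actives have a fitted effect of over 55% in size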; further: potency means the concentration at half of the fitted maximal effect
[9] = qHTS assay to identify small molecule antagonists of the estrogen receptor alpha (ER-alpha) signaling pathway using the BG1 cell line - cell viability counter screen (AID 743081);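 further: compound given together with 17beta-estradiol as the ER stimulus; nearly all actives have a fitted effect of over 45% in size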
On the % scale 0 is the no-effect control and ±100 the full control effect.

Estrogen receptor (Homo sapiens), sequence (P03372 whole entry, looked up): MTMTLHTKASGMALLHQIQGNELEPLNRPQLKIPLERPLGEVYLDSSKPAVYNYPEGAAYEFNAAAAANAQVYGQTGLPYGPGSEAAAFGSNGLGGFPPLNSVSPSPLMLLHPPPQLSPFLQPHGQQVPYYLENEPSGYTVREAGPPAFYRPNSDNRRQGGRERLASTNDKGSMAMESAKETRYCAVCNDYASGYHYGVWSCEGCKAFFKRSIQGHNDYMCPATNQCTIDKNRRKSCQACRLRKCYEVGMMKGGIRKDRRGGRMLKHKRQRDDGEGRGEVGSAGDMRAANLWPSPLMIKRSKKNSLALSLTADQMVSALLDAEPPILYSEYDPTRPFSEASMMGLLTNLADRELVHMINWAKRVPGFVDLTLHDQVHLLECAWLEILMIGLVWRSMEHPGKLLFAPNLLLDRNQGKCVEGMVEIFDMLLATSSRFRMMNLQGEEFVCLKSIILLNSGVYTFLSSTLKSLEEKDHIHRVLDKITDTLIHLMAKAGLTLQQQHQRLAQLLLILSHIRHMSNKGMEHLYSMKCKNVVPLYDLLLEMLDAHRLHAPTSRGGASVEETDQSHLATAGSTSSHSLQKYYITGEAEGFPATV
Aromatase (Homo sapiens), sequence (P11511 whole entry, looked up): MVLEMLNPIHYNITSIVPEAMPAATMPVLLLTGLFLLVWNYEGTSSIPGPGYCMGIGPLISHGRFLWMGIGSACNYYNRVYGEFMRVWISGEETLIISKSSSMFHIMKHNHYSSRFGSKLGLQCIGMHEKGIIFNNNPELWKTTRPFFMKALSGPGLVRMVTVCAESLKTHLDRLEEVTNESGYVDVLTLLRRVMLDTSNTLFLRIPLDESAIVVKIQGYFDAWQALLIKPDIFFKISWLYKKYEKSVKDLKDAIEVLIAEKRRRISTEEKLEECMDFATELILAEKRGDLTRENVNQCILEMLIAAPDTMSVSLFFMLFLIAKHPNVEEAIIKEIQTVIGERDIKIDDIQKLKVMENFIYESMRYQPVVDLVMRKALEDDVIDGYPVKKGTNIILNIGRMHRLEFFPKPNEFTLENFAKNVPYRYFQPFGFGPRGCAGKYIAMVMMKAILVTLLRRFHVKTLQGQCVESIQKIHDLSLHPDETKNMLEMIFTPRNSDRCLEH

CCC1(c2ccccc2)CCC(=O)NC1=O (stereo not given)
inactive: Potency [1] | Potency [2] | Potency [3] | Potency [4] | Potency [5] | activation ([6]; at 70.3 µM (top of the series)) 2.78% | Potency [7] | Potency (Aromatase (Homo sapiens)) | Potency [8]

CCOC(=O)C(Cl)Cc1cc(-n2nc(C)n(C(F)F)c2=O)c(F)cc1Cl (stereo not given)
inactive: Potency [1] | Potency [2] | Potency [3] | Potency [4] | Potency [5] | Potency [7] | Potency [9] | Potency [8]
active: Potency (Aromatase (Homo sapiens)) 54.5 µM

CCOC1Oc2ccc(OS(C)(=O)=O)cc2C1(C)C (stereo not given)
inactive: Potency [1] | Potency [2] | Potency [3] | Potency (Aromatase (Homo sapiens)) | Potency [8]

COc1ccccc1OC
inactive: Potency [1] | Potency [2] | Potency [3] | Potency [5] | activation ([6]; at 70.3 µM (top of the series)) 21.9% | Potency [7] | Potency [9] | Potency (Aromatase (Homo sapiens)) | Potency [8]

Cn1c(N)nc2c3cccnc3ccc21
inactive: Potency [1] | Potency [2] | Potency [3] | Potency [4] | Potency [5] | activation ([6]; at 70.3 µM (top of the series)) 9.73% | Potency [7] | Potency (Aromatase (Homo sapiens))
active: Potency [8] 29.1 µM

Nc1c(Cl)c(F)nc(OCC(=O)O)c1Cl
inactive: Potency [1] | Potency [2] | Potency [3] | Potency [4] | Potency [5] | activation ([6]; at 70.3 µM (top of the series)) -0.92% | Potency [7] | Potency [9] | Potency (Aromatase (Homo sapiens)) | Potency [8]

CCOC(=O)CC(SP(=S)(OC)OC)C(=O)OCC (stereo not given)
inactive: Potency [1] | Potency [2] | Potency [3] | Potency [4] | Potency [5] | Potency [7] | Potency [9] | Potency (Aromatase (Homo sapiens)) | Potency [8]

CC(C)(C)C(=O)Cl
inactive: Potency [1] | Potency [2] | Potency [3] | Potency [4] | Potency [5] | activation ([6]; at 95 µM (top of the series)) -4.71% | Potency [7] | Potency [9] | Potency (Aromatase (Homo sapiens)) | Potency [8]

N[C@@H]1C[C@H]1c1ccccc1
inactive: Potency [1] | Potency [2] | Potency [3] | Potency [4] | Potency [5] | activation ([6]; at 70.3 µM (top of the series)) 1.81% | Potency [7] | Potency [9] | Potency [8]

Clc1nc(Cl)nc(Nc2ccccc2Cl)n1
inactive: Potency [1] | Potency [2] | Potency [3] | Potency [5] | activation ([6]; at 70.3 µM (top of the series)) 9.21% | Potency [7] | Potency [9] | Potency (Aromatase (Homo sapiens)) | Potency [8]

CCSC(=O)Cl
inactive: Potency [1] | Potency [2] | Potency [3] | Potency [4] | Potency [5] | Potency [7] | Potency [9] | Potency (Aromatase (Homo sapiens)) | Potency [8]

BrCC1CO1 (stereo not given)
inactive: Potency [1] | Potency [2] | Potency [3] | Potency [4] | Potency [5] | activation ([6]; at 95 µM (top of the series)) 8.58% | Potency [7] | Potency [9] | Potency (Aromatase (Homo sapiens)) | Potency [8]

COP(=O)(OC)O/C(C)=C/C(=O)N(C)C
inactive: Potency [1] | Potency [2] | Potency [3] | Potency [4] | Potency [5] | activation ([6]; at 95 µM (top of the series)) -7.62% | Potency [7] | Potency [9] | Potency (Aromatase (Homo sapiens)) | Potency [8]

CCOC(=O)NC(C)(C)Cc1ccc(Cl)cc1
inactive: Potency [1] | Potency [2] | Potency [3] | Potency [5] | activation ([6]; at 70.3 µM (top of the series)) 6.17% | Potency [7] | Potency [9] | Potency (Aromatase (Homo sapiens)) | Potency [8]

N=C(N)[Se]
inactive: Potency [1] | Potency [2] | Potency [3] | Potency [4] | Potency [5] | activation ([6]; at 95 µM (top of the series)) -2.62% | Potency [7] | Potency (Aromatase (Homo sapiens)) | Potency [8]

CC[C@H](N)c1ccccc1
inactive: Potency [1] | Potency [2] | Potency [3] | Potency [5] | activation ([6]; at 70.3 µM (top of the series)) 0.171% | Potency [7] | Potency [9] | Potency (Aromatase (Homo sapiens)) | Potency [8]

CCOC(=O)Nc1cccc(OC(=O)Nc2ccccc2)c1
inactive: Potency [1] | Potency [2] | Potency [3] | Potency [4] | Potency [5] | Potency [9] | Potency (Aromatase (Homo sapiens)) | Potency [8]
active: Potency [6] 27.3 µM

Clc1cc2c(cc1Cl)Oc1cc(Cl)c(Cl)cc1O2
inactive: activity, negative = inhibition [1] 0.19% [at 0.341 µM] | activation [2] -1.12% [at 0.329 µM] | activity, negative = inhibition [3] -7.88% [at 0.274 µM] | activity, negative = cytotoxicity [4] 14.4% [at 0.274 µM] | activation [5] -4.62% [at 0.274 µM] | activation ([6]; at 0.341 µM (top of the series)) -0.247% | activity change, negative = cytotoxicity [9] -0.0382% [at 0.341 µM] | activity change, negative = cytotoxicity [8] 1.38% [at 0.342 µM]
active: Potency [7] 0.7 nM

ClC(Cl)(Cl)Cl
inactive: Potency [1] | Potency [2] | Potency [3] | Potency [4] | Potency [5] | activation ([6]; at 70.3 µM (top of the series)) 2.38% and 2.1% | Potency [7] | Potency [9] | Potency (Aromatase (Homo sapiens)) | Potency [8]

CCN(CCO)CCn1c(Cc2ccccc2)nc2c1c(=O)n(C)c(=O)n2C
inactive: Potency [1] | Potency [2] | Potency [3] | Potency [4] | Potency [5] | activation ([6]; at 70.3 µM (top of the series)) 6.52% | Potency [7] | Potency (Aromatase (Homo sapiens)) | Potency [8]

CN(C)C1CCCCC1
inactive: Potency [1] | Potency [2] | Potency [3] | Potency [4] | Potency [5] | Potency [7] | Potency [9] | Potency (Aromatase (Homo sapiens)) | Potency [8]

CCN[C@@H](C)Cc1ccccc1
inactive: Potency [1] | Potency [2] | Potency [3] | Potency [4] | Potency [5] | activation ([6]; at 95 µM (top of the series)) 0.895% | Potency [7] | Potency [9] | Potency (Aromatase (Homo sapiens)) | Potency [8]

O=C(Cl)/C=C/C(=O)Cl
inactive: Potency [1] | Potency [2] | Potency [3] | Potency [5] | activation ([6]; at 95 µM (top of the series)) 5.56% | Potency [7] | Potency [9] | Potency (Aromatase (Homo sapiens)) | Potency [8]

CCOP(=S)(OCC)Oc1ccc(Cl)cc1Cl
inactive: Potency [1] | Potency [2] | Potency [3] | Potency [4] | Potency [5] | Potency [7] | Potency [9] | Potency (Aromatase (Homo sapiens)) | Potency [8]

CCC1(c2ccccc2)C(=O)N(COC)C(=O)N(COC)C1=O
inactive: Potency [1] | Potency [2] | Potency [4] | Potency [9] | Potency (Aromatase (Homo sapiens)) | Potency [8]

C[C@@H](N)[C@@H](O)c1ccccc1
inactive: Potency [1] | Potency [2] | Potency [4] | Potency [9] | Potency (Aromatase (Homo sapiens)) | Potency [8]
